Screens: PubChem, National Center for Advancing Translational Sciences (NCATS)
The list is not random: actives were taken first. Their share in the collection is about 8.2%.
MCF10A rereplic: DNA re-replication induction in MCF 10a cells | MCF 10A DNA re-replication, Hoechst nuclear intensity, 48 h | actives 2.9% (n = 350,000) | Potency, µM (doses to about 46.1 µM), without a hit: top-dose activity, positive = re-replication, hits mostly activators; note: % of control where 0% means no effect; nearly all actives have a fitted effect of over 50% in size
SW480 rerep: DNA re-replication induction in SW480 cells. SW480 DNA re-replication, Hoechst DNA content imaging, 48 h. Potency, µM (top dose mostly 46.1 µM), inactives show at the top dose re-replication activation, most hits filed as activators. actives 1.8% (n = 340,000). AID 624297; note: % of control where 0% means no effect; nearly all actives have a fitted effect of over 55% in size
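Quantitative HTS format with DMSO vehicle controls; 48 hr drug incubation at 37 C, then 40 min Hoechst staining and scanning imager measurement at 405 nm excitation.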
ELG1 DNA repair: ELG1-dependent DNA repair inhibition | Potency, µM (highest dose often 46.1 µM), for inactives: at the highest dose activity change, negative = inhibition, actives largely listed as inhibitors | actives 2.3% (n = 330,000) | HEK293T ELG1-luciferase reporter, luminescence, 16 h; DNA damage induced by 5-fluorouridine; note: % is set by controls: 0 for no effect and ±100 for the full control effect; nearly all actives have a fitted effect of over 55% in size
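In this reporter screen, reduction of luminescence relative to DMSO vehicle indicated activity. Compounds and 5-fluorouridine were added together to 2,000 cells per well, incubated for 16 hr at 37 °C, then developed with ONE-Glo.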
KB-V1 MDR tox: kills drug-selected multidrug resistant KB-V1 cells | KB-V1 MDR cells viability, CellTiter-Glo, 72 h | Potency, µM (titrated, usually from 46.1 µM), usual class: cytotoxic | actives 3.4% (n = 400,000) | AID 1347076; note: % is set by controls: 0 for no effect and ±100 for the full control effect; nearly all actives have a fitted effect of over 60% in size
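Potencies derive from concentration-effect curves fitted to normalized luminescence (CellTiter-Glo) of KB-V1 cells treated for 72 h at 37 degrees C in phenol-red-free DMEM containing 10% FBS.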
KB-3-1 cytotox: KB-3-1 parental cell cytotoxicity. Potency, µM (series often up to 46.1 µM), usual class: cytotoxic. KB-3-1 viability, CellTiter-Glo ATP luminescence, 72 h. actives 1.4% (n = 400,000). AID 1347075; note: % is set by controls: 0 for no effect and ±100 for the full control effect; nearly all actives have a fitted effect of over 60% in size
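Cells are dispensed, compounds pinned in, plates held at 37 °C for 72 h, then CellTiter-Glo is added and luminescence read after 10 minutes. Cell line: parental KB-3-1 in phenol-red-free DMEM, 10% FBS.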
Numbers without * were called inactive; i = inactive; ? = inconclusive; nt = no result shown; ! = not confirmed by another sample. Calls come from the whole dose curve; as a rule, active = well fitted curve in the direction sought with a large enough effect; inconclusive = small, poorly fitted or top-dose-only effect, or another doubt; inactive = no such curve, though single readings can be large; an effect the other way counts as inactive or inconclusive. Potency is the fitted concentration of half-maximal effect.

SMILES	MCF10A rereplic	SW480 rerep	ELG1 DNA repair	KB-V1 MDR tox	KB-3-1 cytotox
O=C(Nc1cccc(C(F)(F)F)c1)c1csc([C@@H]2O[C@H](CO)[C@H](O)[C@H](O)[C@H]2O)n1	nt	nt	nt	i	i
Cc1ccccc1/C=C1\Sc2ccc(C(=O)N3CCN(c4ccccn4)CC3)cc2N(C)C1=O	23µM*	3%	0%	?	i
CNc1cncc(-c2cccc(NS(C)(=O)=O)c2)n1	nt	nt	nt	?	i
C(=C\c1nccc2ccccc12)/c1ccc(N2CCOCC2)cc1	nt	nt	nt	?	i
COC(=O)C(C)N1C(=O)S/C(=C\c2ccc(-c3ccc(C(=O)O)cc3C)o2)C1=O (stereo unspecified)	3%	-10%	?	i	i
O=C(/C=C/c1ccc(Br)cc1)c1ccc(NC2=NCCCS2)cc1	5.2µM*	4.6µM*	?	i	21µM*
O=C(Nc1cc(Oc2ccc(Cl)cc2)cc([N+](=O)[O-])c1)c1ccco1	16µM*	0%	-2%	i	i
COc1ccc(OCc2nc(N)nc(Nc3ccccc3OC)n2)cc1	20%	-9%	0%	i	i
Cc1cc2c(cc1C)C(c1ccccc1OC(C)C)CC(=O)N2 (stereo unspecified)	1.5µM*	5.2µM*	0%	?	5.8µM*
O=C(c1ccccc1C(F)(F)F)N1CCN(S(=O)(=O)c2ccccc2)CC1	-1%	-5%	21µM*	?	i
Cc1ccc(OCCN2CCN(c3ncnc4sc(C)c(C)c34)CC2)cc1	23µM*	?	?	i	?
CCCN1CCN(CC2=C(C(=O)OCC)C(c3ccc(Cl)cc3)NC(=O)N2)CC1 (stereo unspecified)	nt	nt	nt	i	i
Cc1nc(NC(=O)c2ccccc2)sc1-c1csc(NCc2ccco2)n1	-4%	-2%	15µM*	?	i
c1coc(-c2nc3nc4ccccc4nc3n2-c2ccc3c(c2)OCCO3)c1	17%	-4%	16µM*	i	i
CC1=C(CC/C(C)=N/NC(N)=S)C(C)(C)CCC1	13µM*	11µM*	?	i	?
C(C#CCCCCCCCCC[n+]1ccccc1)#CCCCCCCCCC[n+]1ccccc1	?	?	18µM*	i	3.7µM*!
Cc1ccc(CNC(=O)CCCCCn2c(=O)c3sccc3n(CC(=O)Nc3ccc(C)c(F)c3)c2=O)cc1	nt	nt	nt	i	i
COc1ccc(CC(=O)OC(C)C(=O)NCc2ccc3c(c2)OCO3)cc1OC (stereo unspecified)	-1%	-3%	1%	i	i
[O-][n+]1c2ccccc2cc2ccccc21	18µM*	18µM*	-6%	i	i
COc1cc(C#N)c(NC(=S)N2CCN(C(=O)c3ccco3)CC2)cc1OC	nt	nt	nt	i	i
CN(C(=S)NC(=O)c1ccccc1Br)C1CCCCC1	-1%	5.8µM*	10%	?	i
Cc1cc(=O)oc(C)c1C(=O)OC(C(=O)c1ccccc1)c1ccccc1 (stereo unspecified)	?	4%	25%	23µM*	i
COc1ccc(-c2n(Cc3ccccc3)c3ccccc3[n+]2Cc2ccccc2)cc1	4%	?	?	i	7.3µM*
Clc1cccc(Cl)c1Cn1cnc2c(NCc3ccco3)ncnc21	16µM*	10µM*	?	3.5µM*	?
CN(C)CCCNC(=O)C[C@H]1C[C@H](C(=O)N2CCOCC2)[C@@]2(C)c3[nH]c4cc(-c5ccco5)ccc4c3CCN2C1=O	14%	-8%	-1%	i	i
SMILES	MCF10A rereplic	SW480 rerep	ELG1 DNA repair	KB-V1 MDR tox	KB-3-1 cytotox
O=C(c1ccccc1)c1ccc(OCC(O)CN2CCCCC2)cc1 (stereo unspecified)	?	0%	0%	i	i
C/C(=C\c1ccccc1)C(=O)N1CCN(Cc2ccc3c(c2)OCO3)CC1	?	1%	7.3µM*	i	?
COc1ccc(C(=O)c2ccc(N3CCOCC3)c([N+](=O)[O-])c2)cc1	3%	16%	-3%	?	i
CCOCC(=O)Nc1cc(C(=O)OC)ccc1C(=O)OC	-3%	-1%	9%	i	i
COc1ccc(CCNC(=O)CN2C(=O)COc3ccc(S(=O)(=O)N4CCOCC4)cc32)cc1OC	6%	-2%	3%	i	?
CCCOc1ccc(C(=O)NC(=S)NNC(=O)c2c(-c3ccccc3)noc2C)cc1	?	14%	7.3µM*	i	i
CCN(CC)C(=O)CSc1nc2c(sc(=S)n2Cc2ccco2)c(=O)n1-c1ccccc1	5%	13%	?	8.2µM*	i
C[C@H](CO)N1C[C@H](C)[C@H](CN(C)C(=O)OCc2ccccc2)OCc2cnnn2CCCC1=O	nt	nt	nt	?	i
CCOC(=O)CSC1=C(C#N)C(c2ccc(C)cc2)C2=C(CCCC2=O)N1 (stereo unspecified)	?	13%	16%	i	i
O=C(Nc1cccc(S(=O)(=O)N2CCCCCC2)c1)c1cc(=O)c2ccccc2o1	?	-6%	12µM*	?	i
N#Cc1c(C(F)(F)F)cc(=O)n2c1[nH]c1ccccc12	18µM*	?	-20%	i	i
COc1cccc(CNc2ccc(N3CCC(C)CC3)cc2)c1OC	8%	8%	?	21µM*	21µM*
CC(=O)c1ccccc1NC(=O)c1ccc2c(c1)NC(=O)C(C)S2 (stereo unspecified)	?	-15%	?	?	?
COc1cc2sc3cc(NCc4ccc5c(c4)OCO5)ccc3c(=O)c2cc1OC	22%	?	?	i	i
Nc1c(C(=O)Nc2ccccc2)sc2nc(-c3ccco3)ccc12	18µM*	?	0%	?	?
Cc1cccc(-c2nc(CN3CCCC(C(=O)N4CCN(c5cc(Cl)ccc5C)CC4)C3)c(C)o2)c1 (stereo unspecified)	nt	nt	nt	i	i
O=C(Cc1ccc(NC(=O)C2CCN(C(=O)C3CCCC3)CC2)cc1)Nc1ccc(C(=O)N2CCOCC2)cc1	2%	2%	nt	i	i
CCCCC12CN3CC(C)(CN(C1)C3c1ccc(OCc3ccccc3)cc1)C2=O (stereo unspecified)	nt	nt	nt	i	i
CCSc1nc2c(c(=O)n(C)c(=O)n2C)n1Cc1ccc(Cl)cc1	5%	-10%	nt	13µM*	i
CCSc1nc2c([nH]c3ccccc32)c(=O)n1-c1cccc(OC)c1	nt	nt	nt	?	i
CSc1nc(N)nc(SCCS(=O)(=O)c2ccc(Cl)cc2)c1C#N	13µM*	?	-3%	?	i
Cc1ccc(CC(=O)NCCN2CCOCC2)cc1	-4%	0%	7%	i	i
CCOC(=O)C(=CNc1ccc(NC2=NCC(C)S2)cc1)C(=O)OCC (stereo unspecified)	5%	1%	6.5µM*	i	?
